Screening results deposited in PubChem BioAssay by National Center for Advancing Translational Sciences (NCATS).
In the library only some 9.4% were active in any assay of this set; here they are far more common.
Pf growth 96h – inhibits malaria parasite growth, 96 h | P. falciparum luciferase reporter growth, 96 h | Potency, µM (highest dose often 28.7 µM), for inactives: top-dose activity change, negative = inhibition, actives largely listed as inhibitors | actives 6.9% (n = 320,000); also: % is scaled to controls: 0 for no effect and ±100 for the full control effect
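Two parasite generations (96 h, 37 C, 5% CO2) of compound exposure in infected erythrocytes (0.05% parasitemia, 2% hematocrit). Luciferase-reporter P. falciparum; decreased luminescence indicates inhibited growth, aimed at apicoplast-acting delayed death.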
SARS PLpro yeast – inhibitors of SARS-CoV papain-like protease in yeast | S. cerevisiae expressing SARS-CoV PLpro, growth rescue | Potency, µM (series often up to 32.9 µM), for inactives: at the highest dose activity, positive = growth rescue, usual class: activators | actives 0.19% (n = 330,000) | AID 485353; calls by dose curve; also: 0% is about no effect; nearly all actives have a fitted effect of over 55% in size
AMA1 RON2 block – disrupts binding of P. falciparum AMA1 to RON2; AlphaScreen AMA1-biotinylated RON2 peptide binding; Potency, µM (highest dose often 58.2 µM), for inactives: top-dose activity change, negative = inhibition, hits mostly inhibitors; actives 0.2% (n = 360,000); AID 720542;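 also: 0% = vehicle wells and -100% = peptide control; nearly all actives have a fitted effect of over 45% in size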
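AMA1 (3D7) with his tag at 25 nM final met compounds first, then biotinylated RON2 peptide at 25 nM; detection used donor plus acceptor beads, 10 µg/mL apiece, read by AlphaScreen after 30 min at room temperature.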
Pf growth 48h – inhibits P. falciparum growth in the first generation, 48 h. P. falciparum luciferase growth in erythrocytes, 48 h. actives 5.9% (n = 310,000). AID 504832. Potency, µM (top dose mostly 28.7 µM), without a hit: at the top dose activity change, negative = inhibition, most hits filed as inhibitors; also: % is scaled to controls: 0 for no effect and ±100 for the full control effect
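Luminescence readout; reporter = integrated firefly luciferase in P. falciparum. RBC culture at 2% hematocrit, 0.1% parasitemia final, 37 C/5% CO2; decreased signal taken as growth inhibition.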
Active calls of the source: *; ? = inconclusive; nt = no result given; [ ] = another dose, or the depositor's remark. Unless noted, calls follow the shape of the dose curve; as a rule, active = well fitted curve in the direction sought with a large enough effect; inconclusive = small, poorly fitted or top-dose-only effect, or another doubt; inactive = no such curve, though single readings can be large; an effect the other way counts as inactive or inconclusive. Potency is read from the fitted curve at half-maximal effect.

SMILES | Pf growth 96h | SARS PLpro yeast | AMA1 RON2 block | Pf growth 48h
O=C(Cn1cnc2c(OCc3ccccc3)ncnc21)NCc1ccccn1 | nt | 2% | 8% | nt
N#Cc1c(N)nc2c(c1-c1cccnc1)CCCCC2 | nt | ? | -24% | ?
O=C(Cn1cnc2cc([N+](=O)[O-])ccc2c1=O)Nc1cccc(S(=O)(=O)N2CCCCC2)c1 | nt | nt | 0% | nt
Nc1c(C(=O)NCc2ccco2)c2nc3ccccc3nc2n1Cc1ccc(F)cc1 | ? | -5% | 43% | 1.9µM*
CCOc1cc2c(cc1OCC)-n1cccc1C(c1ccc(OC)c(O)c1)NC2 (stereo not given) | 5% | 1% | -22% | 2.9µM*
O=c1/c(=C\c2cc([N+](=O)[O-])cc([N+](=O)[O-])c2O)sc2nc3ccccc3n12 | -88% | 2% | -13% | 2%
CCCN(Cc1cc2cc(C)ccc2[nH]c1=O)S(C)(=O)=O | -7%[5.75 µM] | 3% | -6% | -8%
N=c1n(CCN2CCCCC2)c2ccccc2n1CC(=O)c1ccc(Cl)c(Cl)c1 | 2.6µM* | 0% | -2% | 1.5µM*
CCC(Oc1ccccc1OC)C(=O)Nc1ccc2c(c1)OCO2 (stereo not given) | 31% | -2% | -3% | -9%
COc1ccc(NC(=O)CN(C)C(=O)c2ccccc2CCc2ccccc2)cc1 | -6% | 2% | -21% | ?
OC(CN1CCN(c2ccccc2)CC1)Cn1c2ccccc2c2ccccc21 (stereo not given) | -28% | 2% | -6% | nt
CC(C)(C)C(=O)Nc1ccc(S(=O)(=O)N2CCC(c3nc4ccccc4[nH]3)CC2)cc1 | 8.3µM* | 0% | -5% | 13µM*
CC(=O)c1c(C)[nH]c(C(=O)Nc2ccc(Cl)c(S(=O)(=O)N(C)C)c2)c1C | ? | 2% | -1% | ?
CCc1nc(Nc2ccccc2)c2nnn(Cc3ccccc3)c2n1 | 10µM* | -3% | 5% | 37%
COc1ccc2[nH]c3c(c2c1)CCN1C(=O)N([C@@H](C)C(=O)NCc2ccccc2)C(=O)[C@]31C | ? | 5% | 8% | ?
COc1ccc(-c2nnc(SCC(=O)N3CCCC(C)C3)o2)c(OC)c1 (stereo not given) | nt | 3% | 2% | ?
N=c1n(CCN2CCCCC2)c2ccccc2n1CC(O)c1cccc(Br)c1 (stereo not given) | 0.74µM* | 11% | -1% | 0.59µM*
Cc1cccc(C)c1NC(=O)CCCCCC1NC(=O)NC1C (stereo not given) | 34% | 0% | -13% | 16%
CCOCCCNc1ncnc2c1[nH]c1ccccc12 | ? | -1% | 11% | 10µM*
O=C(COc1ccc(Br)cc1Br)NNC(=O)c1cccs1 | 1% | -5% | 66% | 42%
Cc1nc2c(c(=O)n1CCC(C)C)c1nc3ccccc3nc1n2Cc1ccc2c(c1)OCO2 | -57% | 7% | -4% | 4%
Cc1ccc(OCC(=O)N2CCN(Cc3ccc4c(c3)OCO4)CC2)cc1 | -1% | 0% | -12% | 18%
CCCc1nc(NCC2CCCO2)c2nnn(Cc3ccccc3)c2n1 (stereo not given) | 23% | -10% | 13% | 15µM*
NC(=O)NCc1cccnc1 | 2% | 0% | 6% | 1%
O=c1c2ccccc2nc(CSc2ncnc3nc[nH]c23)n1-c1cccc(C(F)(F)F)c1 | nt | 3% | 2% | ?
SMILES | Pf growth 96h | SARS PLpro yeast | AMA1 RON2 block | Pf growth 48h
c1cc2c(cc1OCCNC1CCCC1)CCC2 | 12µM* | 0% | nt | -18%
CCC(=O)Nc1sc(C(=O)Nc2ccccc2F)c(C)c1C(=O)OC | 2.1µM* | 2% | -6% | 6%
COc1cccc(C(=O)C2CCCN(Cc3cccc(C)n3)C2)c1 (stereo not given) | ? | 1% | 5% | 2.9µM*
Cn1cc(Cl)c(C(=O)N(Cc2ccccc2)c2ccccn2)n1 | -1% | 2% | 5% | -14%
CCN(Cc1nc2cc(Cl)ccc2c(=O)[nH]1)C(=O)c1ccc(C)c(NC(=O)c2ccco2)c1 | 8.3µM* | 11% | 48% | 9.3µM*
CCN1CCN(Cc2ccc(NC(=O)c3ccc(C)c(NC(=O)c4cccc5[nH]ccc45)c3)cc2C(F)(F)F)CC1 | 10µM* | 0% | -20% | 12µM*
CCn1c(CCNC(=O)c2ccco2)nc2ccccc21 | 9.3µM* | 2% | -14% | -8%
Cn1ncc(Br)c1C(=O)Nc1c(F)c(F)cc(F)c1F | -2% | 4% | 7% | 11%
COc1cc(OC)cc(C(=O)NCC2CCCN(Cc3cccc(C(C)=O)c3)C2)c1 (stereo not given) | 8.3µM* | 1% | -1% | ?
Cc1ccc(F)c(S(=O)(=O)NC(=O)C2(C)CCN2C(=O)CC(c2ccccc2)c2ccccc2)c1 (stereo not given) | nt | nt | 8% | nt
CCCCCc1cc(=O)oc2c(C(CCN3CCCC3)c3cc(OC)c(OC)c(OC)c3)c(OC)cc(OC)c12 (stereo not given) | 3.3µM* | 0% | -8% | 2.6µM*
Cc1ccc(S(=O)(=O)NCc2csc(C)n2)cc1 | ? | -1% | 4% | 2%
CC1(C)CC(=O)C2=C(C1)Oc1nc3ccccc3cc1C2C(C#N)C#N (stereo not given) | -1% | -16% | -6% | 0.66µM*
O=C(NCC(c1cccnc1)N1CCOCC1)c1ccc2c(c1)OCO2 (stereo not given) | 35% | 2% | 23% | 3%
CCCn1c2ccccc2c2cnn(CC(=O)NCCCN3CCN(c4ccccc4)CC3)c(=O)c21 | 0.33µM* | -8% | -2% | 8%
COC(=O)C1=C(c2ccc(-c3ccccc3)c(F)c2)C[C@@H]2CC[C@H]1N2C(=O)NCc1cccc2ccccc12 | 1µM* | 3% | 1% | 1.2µM*
COc1ccc(C(=O)Nc2nccs2)cc1OC | nt | 6% | -30% | 98%
COCCn1c(=O)[nH]c2cc(C(=O)N3CCN(Cc4ccc5c(c4)OCO5)CC3)ccc2c1=O | nt | nt | -6% | nt
Cc1ccc(C)c(N2CCN(CC(=O)Nc3ccc([N+](=O)[O-])cc3C(=O)Nc3ccccc3F)CC2)c1 | 2.3µM* | 0% | -2% | ?
CC1=CC(C)(C)n2c(O)c(N=NC(N)=S)c3cccc1c32 | 13% | -25% | 42% | 4%
CCC1CCC(C(=O)NC(CCSC)C(=O)NCCN(CC(C)C)CC(C)C)CC1 (stereo not given) | 15µM* | 2% | 3% | -26%
COc1ccccc1Nc1nnc(SCC(=O)Nc2nc(-c3ccc(F)cc3)cs2)s1 | 13µM* | 0% | 39% | 1%
CCOc1ccc(OCC)c(S(=O)(=O)n2ccnc2C)c1 | ? | -17% | 7% | 140%
O=c1c2ccccc2oc2ccc(-c3ccc4cc[nH]c4c3)cc12 | nt | -7% | 9% | nt
O=C1c2ccccc2C2=Nc3ccccc3SC(c3cccc(F)c3)C12 (stereo not given) | ? | -66% | ? | 0.59µM*
